Each structure is given as a SMILES string. About 83,000 compounds went through this panel and 20% of them were active in at least one assay; those are over-represented in the sample as a whole.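 Plates (96-well) were seeded with cells, treated with compound at one concentration, and incubated for 48 hours before percent growth was determined.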 Values without a mark were called inactive. Calls of active or inactive are those of the source. Rule for the calls: active = growth percent below 10; inactive = the rest.

The values below come from PubChem BioAssay (NCI).

Assay in all cases: NCI-60 one-dose screen, 48 h (100 = growth as untreated, 0 = no growth, -100 = all killed)
What all share (details): 10 µM unless noted

The subject of assay [1] is BT-549 breast.
Assay [2] relates to MDA-MB-435 melanoma.
The test system of assay [3] is SW-620 colon.
Assay [4] deals with MCF7 breast.
The test system of assay [5] is HCT-116 colon.
Assay [6] deals with HCC-2998 colon.
Assay [7] deals with KM12 colon.

With `O=C(CCCCCCCCC(=O)Nc1cccc(C2=NCCN2)c1)Nc1cccc(C2=NCCN2)c1`, the growth in assay [1] is 92.2%; in assay [2], 99.2%; in assay [3], 97.1%; in assay [4], 49.9%; in assay [5] it was 98.3%; in assay [6], 95.7%. In addition, the growth in assay [7] was 95.5%.
On to `C/C(=N/Nc1nc2ccccc2n1C)c1ccccn1`, for which the growth in assay [1] was 13.5%; in assay [2], 32.5%; in assay [3], 23.6%; in assay [4], 3.47% (active); in assay [5], 2.75% (active); in assay [6] it was 39.3%. For the same compound, the growth in assay [7] was 19.7%.
Regarding `COc1ccc(/C=C(/C(=O)N2CCCC2)c2cc(OC)c(OC)c(OC)c2)cc1`, the growth is 61.1% in assay [1]; -18.3% (active) in assay [2]; 22.1% in assay [3]; 24.8% in assay [4]; 23.8% in assay [5]; 80.1% in assay [6]. Also, in assay [7], the growth is 31.9%.
On to `CC(C)Cc1cc(CNC(=O)C2[C@H]3CN(C(=O)c4ccccc4)C[C@@H]23)nn1-c1ccccc1` (some centres undefined), for which the growth is 96.1% in assay [1]; 108% in assay [2]; 102% in assay [3]; 94.4% in assay [4]; 92% in assay [5]; 101% in assay [6]. The growth in assay [7] was 101%.
`Cc1cc2ccccc2c[n+]1CC(=O)c1ccc(-c2ccccc2)cc1`: the growth is 53.3% in assay [1]; 66.3% in assay [2]; 48.5% in assay [3]; 29.3% in assay [4]; 28.4% in assay [5]; 61.8% in assay [6]. Also, the growth in assay [7] is 56.7%.
In the case of `C#C[C@@]1(O)[C@@H](CO)O[C@@H](n2cc(F)c3c(N)ncnc32)[C@@H]1O`, the growth in assay [1] is -23.9% (active); in assay [2] it was 1.49% (active); in assay [3] it was 1.66% (active); in assay [4], 2.03% (active); in assay [5], 1.44% (active); in assay [6] it was -27.2% (active). Moreover, in assay [7], the growth was 10.2%.
Consider `O=C1c2ccccc2C(=O)c2c1oc1c2c(=O)[nH]c2ccc(Cl)cc21`, for which the growth in assay [1] is 38%; in assay [2], 10.2%; in assay [3] it was -53% (active); in assay [4], 0.704% (active); in assay [5], -12.2% (active); in assay [6], 65.1%. In assay [7], the growth was 0.119% (active).
As to `COc1cc2nc3c(=O)n(CCN(C)C)cnn3c(=O)c2cc1OC`, the growth was 98.6% in assay [1]; 97.3% in assay [2]; 97% in assay [3]; 95.9% in assay [4]; 101% in assay [5]; 99.3% in assay [6]. For the same compound, the growth in assay [7] was 95.1%.
In the case of `Oc1ccc(CNNc2ccnc3c(O)cccc23)c2cccnc12`, the growth in assay [1] is 37.1%; in assay [2] it was 38.1%; in assay [3] it was 27.9%; in assay [4], 11.2%; in assay [5], 27.3%; in assay [6], 35.7%. Also, in assay [7], the growth was 22.9%.
Regarding `COc1ccc2nc(-c3ccc(Cl)cc3)cc(-c3nnc(SC/C(=N/O)c4ccccc4)o3)c2c1`, the growth was 46.8% in assay [1]; 47% in assay [2]; 26.5% in assay [3]; 19.9% in assay [4]; 3.9% (active) in assay [5]; 84% in assay [6]. Besides, the growth in assay [7] is 58.1%.
For `CCSc1nc(Cl)c(C#N)c(-c2ccc(F)cc2)n1`, the growth in assay [1] is 103%; in assay [2] it was 91.8%; in assay [3], 93.3%; in assay [4] it was 85.1%; in assay [5], 91.8%; in assay [6], 102%. Also, in assay [7], the growth was 97.9%.
With `O=C(Nc1nc(-c2ccccc2)cs1)c1cc(-c2ccc(Br)cc2)nc2ccccc12`, the growth was 60.3% in assay [1]; 77.2% in assay [2]; 51.6% in assay [3]; 37.6% in assay [4]; 27.5% in assay [5]; 87.7% in assay [6]. Moreover, the growth in assay [7] was 67%.
As for `COc1ccc(-c2cs/c(=N\N=C\c3ccc(O)cc3O)n2/N=C/c2ccc(O)cc2O)cc1`, the growth in assay [1] is -10.4% (active); in assay [2], -32.8% (active); in assay [3], -51.3% (active); in assay [4], -11.5% (active); in assay [5] it was -52.8% (active); in assay [6] it was 4.8% (active). Further, the growth in assay [7] was -51% (active).
Turning to `COc1ccc2c(c1)C1(C(=O)N2)C(C#N)=C(c2ccccc2)Nc2c1c(-c1ccccc1)nn2-c1ccccc1` (centres undefined), the growth in assay [1] is 84.5%; in assay [2], 55.3%; in assay [3], 8.54% (active); in assay [4], 18.1%; in assay [5] it was 4.04% (active); in assay [6], 58.1%. In assay [7], the growth was 39.7%.
For the compound `O=S(=O)(Nc1nccs1)c1ccc(Nc2nc(-c3ccncc3)cs2)cc1`, the growth in assay [1] is 125%; in assay [2], 112%; in assay [3] it was 98.1%; in assay [4] it was 94.3%; in assay [5], 93.8%; in assay [6], 120%. For the same compound, in assay [7], the growth was 105%.
In the case of `CCOC(=O)/C(=C/c1c(-c2ccccc2)[nH]c2ccccc12)C(=O)c1ccc(Cl)cc1`, the growth in assay [1] was 64.7%; in assay [2], 9.31% (active); in assay [3], 45.4%; in assay [4], 28.4%; in assay [5], 14%; in assay [6] it was 67.1%. The growth in assay [7] is 18.6%.
`CC(C)C[C@H](C(=O)O)N(C)C(=O)[C@@H]1CCCN1C(=O)[C@H](C)OC(=O)[C@H](CCC(N)=O)NC(=O)[C@@H]1CCC(=O)N1`: the growth was 94.2% in assay [1]; 106% in assay [2]; 106% in assay [3]; 85.2% in assay [4]; 99.2% in assay [5]; 108% in assay [6]. Moreover, the growth in assay [7] was 100%.
